Assay [1] can be described thus: qHTS RealTime-Glo MT Cell Viability Assay in HEK293 cells - 0 hour (AID 1224880). Also: top concentration of the series differs between compounds; nearly all actives have a fitted effect of over 45% in size. In short, it runs like this: (§1)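 Kinetic, non-lysing viability readout. Seed HEK293 (600/well) with reagent, incubate 5 h at 37 C/5% CO2, pin 23 nL compound in DMSO, incubate at 37 C, read luminescence at 0, 8, 16, 24, 32, 40 h.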
The nature of assay [2]: A CellTox Green Cytotoxicity Assay to monitor cytotoxicity in HEK293 cells - 32 hour (AID 1224881). Also: nearly all actives have a fitted effect of over 40% in size. Also: potency is read from the fitted curve at half-maximal effect. In short, it runs like this:
(§2)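 Real-time, in one plate: 600 HEK293 cells/well with dead-cell DNA dye, pinned compound after 5 h, 37 C incubation over 40 h; viable cells give no appreciable fluorescence.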

A short description of assay [3]: A CellTox Green Cytotoxicity Assay to monitor cytotoxicity in HepG2 cells - 0 hour (AID 1224882). Also: nearly all actives have a fitted effect of over 35% in size. In short, it runs like this: (§3)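 Cytotoxicity was tracked as dead-cell DNA fluorescence in HepG2 cells treated with test compounds at 37 C; each time-point value comes from one kinetic series spanning 0, 8, 16, 24, 32 and 40 h.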
Assay [4] can be described thus: A CellTox Green Cytotoxicity Assay to monitor cytotoxicity in HepG2 cells - 32 hour (AID 1224883). Also: nearly all actives have a fitted effect of over 50% in size. In short, it runs like this:
as §3

Assay [5] in a line: A CellTox Green Cytotoxicity Assay to monitor cytotoxicity in HEK293 cells - 8 hour (AID 1224884). Also: nearly all actives have a fitted effect of over 35% in size. In short, it runs like this: as §2
A short description of assay [6]: qHTS RealTime-Glo MT Cell Viability Assay in HepG2 cells - 16 hour (AID 1224885). Also: nearly all actives have a fitted effect of over 50% in size. In short, it runs like this: (§4)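 Compound treatment began 5 h after plating HepG2 cells (600/well) with NanoLuc luciferase and prosubstrate. Plates stayed at 37 C for 40 h; luminescence was captured at six time points, 0 h through 40 h.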
Background: qHTS replaces the single test concentration by a dilution series.

Assay [7] is described as follows: qHTS RealTime-Glo MT Cell Viability Assay in HEK293 cells - 24 hour (AID 1224886). Also: nearly all actives have a fitted effect of over 50% in size. Also: potency is read from the fitted curve at half-maximal effect. As to activity change, negative = cytotoxicity: top concentration of the series differs between compounds. In short, it runs like this: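 Quantitative high-throughput screen of the Tox21 10K library in HEK293: cells and RealTime-Glo reagents plated together, compound added at 5 h, luminescence monitored through 40 h at 37 C.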
The nature of assay [8]: qHTS RealTime-Glo MT Cell Viability Assay in HEK293 cells - 8 hour (AID 1224887). Also: nearly all actives have a fitted effect of over 50% in size. Also: potency is read from the fitted curve at half-maximal effect. As to activity change, negative = cytotoxicity: top concentration of the series differs between compounds. In short, it runs like this: as §1
Assay [9] in a line: A CellTox Green Cytotoxicity Assay to monitor cytotoxicity in HEK293 cells - 16 hour (AID 1224888). Also: nearly all actives have a fitted effect of over 35% in size. In short, it runs like this: as §2
The nature of assay [10]: qHTS RealTime-Glo MT Cell Viability Assay in HepG2 cells - 0 hour (AID 1224889). Also: nearly all actives have a fitted effect of over 50% in size. In short, it runs like this: as §4

Unmarked numbers belong to inactive results. Inconclusive results are not listed. Active and inactive are the calls of the source. Calls follow the shape of the dose curve; as a rule, active = well fitted curve in the direction sought with a large enough effect in the repeat runs; inconclusive = weak or mixed curves; inactive = no such curve, though single readings can be large; an effect the other way counts as inactive or inconclusive.
% is scaled to controls: 0 for no effect and ±100 for the full control effect.

Consider `C=C(C)C(=O)OCCNC(C)(C)C`, for which the Potency entry in assay [1], in assay [2], in assay [4], in assay [5], in assay [7] and in assay [8] was “inactive” throughout. Further, the Potency result in assay [10] is “inactive”. The call in assay [3], in assay [6] and in assay [9] was inactive.

For the compound `CC(C)=O`, the Potency entry in [1], in assay [2], in [4], in assay [5], in assay [7] and in assay [8] was “inactive” in each case. Besides, in assay [10], the Potency entry is “inactive”. Moreover, the outcome in assay [3], in assay [6] and in assay [9] was inactive.

Consider `Cc1cccc2nccnc12`, for which the Potency entry in [1], in assay [4], in assay [5], in assay [7], in assay [8] and in assay [10] was “inactive” each time. In addition, in [2], the Potency is 24.5 µM (active). Also, the compound was classed as inactive in assay [3] and in [6].

In the case of `CCC(C)NC(N)=O` (configuration not stated), the Potency result in assay [1], in assay [2], in assay [4], in [5], in assay [7] and in [8] was “inactive” throughout. Also, the Potency result in [10] was “inactive”. The outcome in assay [3], in assay [6] and in assay [9] was inactive.

For `Cc1cc2cc3c(C)cc(=O)oc3c(C)c2o1`, the Potency result in assay [1], in [2], in [4], in [5], in assay [7] and in [8] was “inactive” throughout. Further, the Potency result in [10] was “inactive”. In addition, the call in assay [3], in assay [6] and in [9] was inactive.

As to `O=C(CCN1CCN(CCO)CC1)N1c2ccccc2Sc2ccc(C(F)(F)F)cc21`, the Potency result in [1], in assay [2], in assay [4], in assay [5], in assay [7] and in [10] was “inactive” each time. Further, the compound was classed as inactive in assay [3], in assay [6] and in assay [9].

On to `COc1ccc(-c2cc(=O)c3c(O)cc(O[C@@H]4O[C@H](CO[C@@H]5O[C@@H](C)[C@H](O)[C@@H](O)[C@H]5O)[C@@H](O)[C@H](O)[C@H]4O)cc3o2)cc1O`, for which the Potency entry in assay [1], in assay [2], in [4], in [5], in [7] and in assay [8] was “inactive” in each case. Further, the Potency entry in [10] was “inactive”. In addition, the result in assay [3], in [6] and in assay [9] was inactive.

`O=C(Nc1ccc(Cl)c(Cl)c1)C1CC1`: the Potency result in assay [1], in [2], in [4], in assay [5] and in assay [10] was “inactive” in each case. Besides, the compound was called inactive in [3], in assay [6] and in [9]. Also, the Potency in assay [7] is 9.52 µM (active); in assay [8], 19 µM (active).

Regarding `O=C(CCNNC(=O)c1ccncc1)NCc1ccccc1`, the Potency result in assay [1], in [2], in assay [4], in [5], in [7] and in [10] was “inactive” in each case. For the same compound, the outcome in [3], in assay [6] and in assay [9] was inactive.

`CN=C(NC#N)Nc1ccc(C2=NNC(=O)CC2C)cc1` (configuration not stated): the Potency result in assay [1], in assay [2], in assay [4], in [5], in assay [7] and in assay [8] was “inactive” throughout. Further, in assay [10], the Potency result is “inactive”. In addition, the result in assay [3], in assay [6] and in assay [9] was inactive.

`O=S(O)(O)=S`: the values for the activity change, negative = cytotoxicity in assay [1], in [7] and in assay [10] were 1.11% [at 6.97 µM], 1.38% [at 6.97 µM] and -0.126% [at 6.97 µM], respectively. For the same compound, the cytotoxicity increase is -0.289% [at 6.97 µM] in assay [2], 0.202% [at 6.97 µM] in assay [4] and -1.12% [at 6.97 µM] in assay [5]. Moreover, the cytotoxicity in [3] was 8.46% [at 6.97 µM]. Also, in assay [6], the activity change, negative = cytotoxic was 1% [at 6.97 µM]. Moreover, the activity change in [9] was -0.887% [at 6.97 µM].

Regarding `Cc1ccsc1/C=C/C1=NCCCN1C`, the Potency entry in assay [1], in assay [2], in assay [4], in [5] and in [7] was “inactive” throughout. In addition, the result in assay [3], in [6] and in [9] was inactive.

Turning to `O=C(c1ccc(O)cc1)c1ccc(O)c(O)c1O`, the Potency entry in [1], in assay [2], in assay [4], in assay [5], in assay [7] and in assay [10] was “inactive” each time. Also, the outcome in assay [3], in assay [6] and in [9] was inactive.

With `O=C(OCC(O)CO)c1ccccc1Nc1ccnc2c(C(F)(F)F)cccc12` (configuration not stated), the Potency result in [1], in [2], in assay [4], in [5] and in assay [10] was “inactive” each time. In addition, the compound was called inactive in assay [3], in [6] and in assay [9]. The Potency in assay [7] was 4.77 µM (active); in assay [8], 3.79 µM (active).

Consider `CCCCCCN`, for which the Potency result in assay [1], in [2], in assay [4], in assay [5], in [7] and in assay [8] was “inactive” in each case. In addition, the Potency entry in assay [10] is “inactive”. Also, the compound was called inactive in assay [3], in assay [6] and in assay [9].

In the case of `CCOCCOCCOCC`, the Potency entry in assay [1], in assay [2], in [4], in assay [5], in assay [7] and in assay [10] was “inactive” each time. Further, the compound was classed as inactive in assay [3], in assay [6] and in [9].

On to `Cc1ccc2c(c1)OCC(=O)CO2`, for which the Potency entry in assay [1], in [2], in [4], in assay [5], in assay [7] and in assay [8] was “inactive” throughout. The Potency entry in assay [10] is “inactive”. The result in [3], in [6] and in assay [9] was inactive.

For `OC[C@H](Cc1cccc(O)c1)[C@H](CO)Cc1cccc(O)c1`, the Potency result in [1], in [2], in assay [4], in assay [5], in assay [7] and in assay [8] was “inactive” each time. Also, the Potency entry in assay [10] was “inactive”. The result in assay [3], in assay [6] and in [9] was inactive.
